Experimental data from the supplement of paper PMC6555819.

Tests used:
Experiment in all cases: PBM binding z-score (relative to random genomic background probes); higher = stronger binding; sequences stand for … in GC…GCGATTGACAGCGTAGAATGAAGG
[1] = tested on: RARb homodimer (NR concentration 270 nM)
Procedure, shortened: (§1)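 Each nuclear receptor dimer, without ligand, was incubated for 1 h on custom Agilent 4×180K protein-binding microarrays. Binding was detected with antibodies against each partner (one per run), and scanned fluorescence was regression-normalized. The binding z-scores are referenced to random human genomic background probes.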

[2] = tested on: RARg:RXRa (NR concentration 270 nM, RXRa partner concentration 90 nM)
Procedure, shortened: as §1

[3] = tested on: RARg homodimer (NR concentration 270 nM)
Procedure, shortened: as §1

[4] = tested on: RXRa DBDmut IVT, anti-RXR (DBD mutation: RXRa K156A/R161A, NR concentration 90 nM)
Procedure, shortened: as §1

[5] = tested on: RXRa homodimer (NR concentration 180 nM)
Procedure, shortened: as §1

[6] = tested on: THRa:RXRa (NR concentration 90 nM, RXRa partner concentration 90 nM)
Procedure, shortened: as §1

[7] = tested on: THRa homodimer (NR concentration 90 nM)
Procedure, shortened: as §1

[8] = tested on: VDR homodimer (NR concentration 270 nM)
Procedure, shortened: as §1

Sequence | PBM binding z-score [1] | PBM binding z-score [2] | PBM binding z-score [3] | PBM binding z-score [4] | PBM binding z-score [5] | PBM binding z-score [6] | PBM binding z-score [7] | PBM binding z-score [8]
CGTCAAAGTTCAAGGTAGCGTAACAGAAAGCAGC | 3.9 | 5.41 | 6.34 | 4.38 | 4.84 | 2.19 | 0.191 | 3.11
ATCTCTAGGTAAAAGTTCAGTGTATCCCGAGGAT | 2.33 | 1.84 | 2.05 | 1.12 | 1.49 | 1.43 | 0.678 | 2.3
CGTCCAAGGTCAATGCTAGGTCAGTGAGAGCATT | 5.01 | 7.45 | 6.65 | 3.53 | 5.06 | 4.37 | 2.87 | 3.36
GCTTGTCGATCAAGGTTAAGAAAGACTAAGCTAA | 0.0989 | 0.457 | 0.385 | -0.057 | 0.794 | 1.68 | -0.268 | -0.484
CGTCTAAGGTCAGAGAGGTCAGTGAATGCCGAGT | 5.36 | 6.8 | 7.77 | 3.83 | 6.37 | 4.66 | 3.81 | 5.7
ACTAGCAGGCCAAGTTTGGGTCACTCACACAAAG | 2.45 | 2.62 | 1.68 | 0.307 | 1.08 | 2.56 | 1.24 | 0.348
AGAATGAGGTTATACGTAGATCAGGGGAGAAAGT | 0.956 | 1.78 | 1.26 | 2.05 | 2.14 | 2.25 | 0.738 | 1.45
CCTAGTAGGCCAGGGTCACTCAAGCATTTCGCTT | 3.03 | 3.04 | 2.56 | 0.104 | 3.3 | 2.94 | 1.18 | 1.6
TCGTGTAGATCAACAGGAGGTTAAGAAAGATCGA | 0.472 | 0.729 | 0.231 | -0.0769 | 0.672 | 0.819 | -0.773 | -0.463
CGTCCAAGGCCAAAGGTCAGTGAAGAGATGACGG | 4.6 | 5.87 | 5.18 | 1.13 | 5.47 | 3.24 | 0.341 | 0.884
ATCGAAAGGTCGGCGAGGTGAGTATACACCGTTT | 2.95 | 3.69 | 3.91 | 0.785 | 3.86 | 3.29 | 0.709 | 0.535
CCGACTGAGGCAAAGGTTACCATACTCAGTACGA | 1.76 | 1.73 | 1.29 | 0.393 | 2.61 | 1.54 | 0.023 | -0.216
CCTCGGAGCACAGAAGGTCAGAGCTGTCCGCTTT | 3.08 | 2.63 | 2.37 | 0.0874 | 2.3 | 3.13 | -0.478 | -0.376
CCAGACAGGTGAAAGGTAACTAAGTCTGGTACGC | 0.728 | 1.08 | 0.582 | -0.0522 | 1.99 | 0.784 | -0.203 | -0.529
AGAATGAGGTTACCAAAGATCAGAGAAACGCTTG | 0.638 | 2.17 | 1.6 | 1.04 | 2.47 | 2.64 | 0.519 | 0.185
CCGACTGGGGGAAAGGTTACCATACTCAGTACGA | 2.1 | 2.79 | 1.78 | 0.141 | 3.06 | 2.14 | 0.672 | 0.298
CCTACTGGGCCATCAGGTCATTGACATCAACGTT | 2.72 | 1.97 | 2.1 | 0.333 | 1.81 | 3.22 | 3.14 | 1.41
TCATATGGGTAATACAGGTGAAAGTCGGCATCTA | 0.197 | 0.414 | 0.489 | 0.75 | 0.794 | 0.846 | -0.109 | -0.42
ACTATTAGTTGAGAAGAGGGCAACCGATAGGTTG | 1.43 | 0.92 | 0.968 | 0.286 | 0.599 | 1.37 | -0.313 | 0.263

Sequence | PBM binding z-score [1] | PBM binding z-score [2] | PBM binding z-score [3] | PBM binding z-score [4] | PBM binding z-score [5] | PBM binding z-score [6] | PBM binding z-score [7] | PBM binding z-score [8]
GTACCAAGATGAATAGGTCGTTGATGAGTAGGCG | 0.283 | 0.181 | 0.272 | -0.187 | 0.691 | 0.143 | -0.535 | -0.179
CCTAGTGGGCCATCAGGTCATTGATATCAACGTT | 2.68 | 2.11 | 1.92 | 0.53 | 1.45 | 3.13 | 2.59 | 1.43
ACTAGTTGGTCAGCTGAGGTCACATACAATTCGG | 4.32 | 3.83 | 3.84 | 1.5 | 3.53 | 4.98 | 4.72 | 3.28
ACTATTAGTTGAGACGAGGGCACCCGATAGGTTG | 1.01 | 0.598 | 1.02 | 0.586 | 0.681 | 2.57 | 0.574 | 0.89
TTACCAAGGTGAAGGTCCTTGATCCCTCTGTAGA | 1.32 | 0.466 | 0.274 | -0.201 | 0.918 | 1.95 | 0.841 | -0.203
CCTACTGGGCCAAGGTTATTGATCAGTCAAAGCA | 0.487 | 0.504 | 0.249 | -0.428 | 0.318 | 0.787 | 0.234 | -0.0593
ATATGTAGGTTACATCCGGGTCATTCAGGCTATG | 3.04 | 3.77 | 2.17 | 1.01 | 3.39 | 3.75 | 2.57 | 2.83
TGAATGAGGTTATAAGATAAGGGAACGTTGCAAA | 0.00548 | 1.36 | 1.01 | 0.619 | 1.79 | 1.68 | 0.04 | 0.0331
CCTGCAAGGTCAATGGTCAGCTAAAGCAGCTCGC | 3.65 | 5.83 | 5.9 | 3.75 | 5.35 | 3.77 | 1.8 | 2.45
TAGCCTAGGTCATGCGGGCCTGTATAGTGTCGGC | 2.91 | 3.78 | 4.07 | 0.686 | 2.87 | 3.03 | 1.05 | -0.143
ACAGACAGGTCAGTGAAGGTAACTCAGCTGGACG | 2.48 | 3.33 | 4.21 | 0.616 | 2.23 | 3.86 | -0.151 | -0.256
TCATACAGGTAAAAGGTGAAAGTCGGTGTGGTAA | 2.02 | 2.07 | 1.09 | 1.58 | 3.18 | 1.81 | 0.619 | 0.324
CCTTACCGGTCACTGACAGGTTATAGCATTTGGA | 2.7 | 3.19 | 3.15 | 0.586 | 1.2 | 1 | 0.662 | 0.617
GCTAGTTGGTGAGTAAAAGGTCACACACCGGTCG | 4.97 | 4.87 | 4.37 | 0.235 | 5.35 | 3.48 | 1.6 | 1.57
ATACCAAGGTGATCGTGAGGTCGGTGATACTAAC | 1.4 | 1.58 | 0.586 | -0.0984 | 0.701 | 2.63 | 1.81 | 0.911
TCGAGAAGGTTAGGGGCATTCAGAATGGCGTCGA | 1.46 | 1.08 | 0.841 | 0.703 | 1.45 | 1.12 | 0.127 | 0.971
ACTATTAGTTGACTTAGGCCAACCGATACGACGC | 0.826 | 0.899 | 0.91 | 0.805 | 0.539 | 0.898 | 0.912 | 0.435
TCTCGGAGGACACGAATGTCAGAGCTTTCCAGAG | 0.771 | 0.642 | 1.42 | 0.518 | 0.168 | 1.23 | 0.52 | -0.491
TTACCAAGGTGAAGGTCGTAGATCCCTCTGTAGA | 1.43 | 1.13 | 1.04 | -0.566 | 1.66 | 2.19 | 0.633 | 0.348

Sequence | PBM binding z-score [1] | PBM binding z-score [2] | PBM binding z-score [3] | PBM binding z-score [4] | PBM binding z-score [5] | PBM binding z-score [6] | PBM binding z-score [7] | PBM binding z-score [8]
TCTTGTAGATCAAGCAGGTTAATAAAGCCTGAGT | -0.223 | -0.313 | -0.28 | 0.435 | 0.2 | 0.0183 | -0.531 | 0.0475
CGAACGAGGGCATTAGTTGATAGCAAATGCCGAT | 0.501 | 0.774 | 1.37 | 2.96 | 0.438 | 0.5 | -0.321 | 1.64
ACTCAAAGTTCAGGACGAGGTAACGTAAAGCACG | 3.56 | 4.83 | 5.29 | 3.38 | 3.39 | 4.03 | 1.98 | 2.46
CCTCGGAGGACGACAGGAGGTCAGAGCTGCCAGA | 2.84 | 2.54 | 2.08 | -0.23 | 1.84 | 2.33 | 0.421 | 0.665
TCTATTAGTAGATTAGGGCAACCGAAACAGCGGA | 0.21 | 0.245 | 0.496 | 0.901 | 0.284 | 0.399 | -0.319 | -0.419
CCTATTAGTTAACCATAAGGGCAACCGAAGCTCG | 1.66 | 0.813 | 1.14 | 0.665 | 0.518 | 1.9 | 1.31 | 0.663
TCTATTAGTCGAAGGGCAACCGACGAGTCCGTTT | 1.15 | 0.394 | 0.638 | 1.56 | 0.534 | 0.187 | -0.0492 | 1.35
AATACAGGGTCATCGTAGGCCAGTGTACGCACAG | 3.7 | 5.65 | 5.19 | 3.59 | 6.76 | 4.57 | 1.49 | 2.98
CAAACTAGGTGACAGAGGTCAAAGTCCGTGCGTA | 4.61 | 5.54 | 4.74 | 2.18 | 6.14 | 4.15 | 1.75 | 4.09
TCTATTAGTTGATTAGGGCAACTGAAACAGCGGA | 0.795 | 0.45 | 0.804 | 0.885 | 0.275 | 0.533 | 0.295 | 0.318
ATCGAAAGGTCGACGAGGTGAGTGTACACCGTTT | 3.22 | 4.45 | 4.1 | 1.71 | 4.92 | 3.71 | 1.21 | 1.52
TCTGCTAGGTCAGTTGCTCAGCTAACGAGCTGCC | 1.89 | 2.18 | 3.06 | 0.567 | 0.527 | 1.01 | -0.484 | -0.87
TCATAGAGGTAAACAGGTGAAAGTCCGTAAGTTA | 0.716 | 0.649 | 0.356 | 1.07 | 1.1 | 0.843 | -0.0526 | -0.0713
TAGCCTAGGTCATTGGGCCATTATAGTACGCATC | 3.07 | 4.19 | 4.28 | 1.85 | 2.96 | 3.07 | 1.24 | 1.44
CGAACTAGGTCATTGACAGGAGAGTGAATAGTAA | 2.29 | 3.65 | 4.2 | 2.21 | 2.23 | 2.48 | 0.629 | 0.844
GCTAGTTGGTCAGTAAAAGGTCCCACACCGGTCG | 1.08 | 0.163 | 0.286 | -0.751 | -0.112 | -0.281 | -0.0359 | -0.387
ATCTCTAGGTAAAAATTCAGTGAATCCCGAGGAT | -0.367 | 0.604 | 0.58 | -0.329 | 0.184 | 0.19 | -0.0698 | -0.0746
TCTATTAGATGAAGGGCAACCGACGAGTCCGTTT | 1.1 | 0.508 | 0.672 | 1.4 | 0.961 | 0.13 | -0.334 | 0.972
